In PubChem BioAssay AID1224864 (Chung Lab, Department of Pediatrics, Emory University, 2016):
The whole screen tested about 2,000 compounds, of which about 20 (1%) were called active. How the calls were made is not given here. The full list was thinned out, with actives kept by preference.

Target: Cystic fibrosis transmembrane conductance regulator (Homo sapiens) (UniProt P13569)
Assay: correctors of F508del-CFTR surface localization, primary screen, imaging, HeLa, high-content microscopy, immunofluorescence (AID 1224864);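 further: HeLa cells stably expressing F508del-CFTR stained with 3G11 antibody against NBD1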;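 on Plasma membrane CFTR intensity: mean immunofluorescence in a thin cell-margin band taken as plasma membrane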
Settings: PM immunofluorescence imaging, 24 h, at 10 µM, stronger effect = higher value, relative to vehicle wells set at 100; total CFTR intensity: measured here: total cellular F508del-CFTR signal

Cystic fibrosis transmembrane conductance regulator (Homo sapiens), sequence (P13569 whole entry, looked up, stated change not applied): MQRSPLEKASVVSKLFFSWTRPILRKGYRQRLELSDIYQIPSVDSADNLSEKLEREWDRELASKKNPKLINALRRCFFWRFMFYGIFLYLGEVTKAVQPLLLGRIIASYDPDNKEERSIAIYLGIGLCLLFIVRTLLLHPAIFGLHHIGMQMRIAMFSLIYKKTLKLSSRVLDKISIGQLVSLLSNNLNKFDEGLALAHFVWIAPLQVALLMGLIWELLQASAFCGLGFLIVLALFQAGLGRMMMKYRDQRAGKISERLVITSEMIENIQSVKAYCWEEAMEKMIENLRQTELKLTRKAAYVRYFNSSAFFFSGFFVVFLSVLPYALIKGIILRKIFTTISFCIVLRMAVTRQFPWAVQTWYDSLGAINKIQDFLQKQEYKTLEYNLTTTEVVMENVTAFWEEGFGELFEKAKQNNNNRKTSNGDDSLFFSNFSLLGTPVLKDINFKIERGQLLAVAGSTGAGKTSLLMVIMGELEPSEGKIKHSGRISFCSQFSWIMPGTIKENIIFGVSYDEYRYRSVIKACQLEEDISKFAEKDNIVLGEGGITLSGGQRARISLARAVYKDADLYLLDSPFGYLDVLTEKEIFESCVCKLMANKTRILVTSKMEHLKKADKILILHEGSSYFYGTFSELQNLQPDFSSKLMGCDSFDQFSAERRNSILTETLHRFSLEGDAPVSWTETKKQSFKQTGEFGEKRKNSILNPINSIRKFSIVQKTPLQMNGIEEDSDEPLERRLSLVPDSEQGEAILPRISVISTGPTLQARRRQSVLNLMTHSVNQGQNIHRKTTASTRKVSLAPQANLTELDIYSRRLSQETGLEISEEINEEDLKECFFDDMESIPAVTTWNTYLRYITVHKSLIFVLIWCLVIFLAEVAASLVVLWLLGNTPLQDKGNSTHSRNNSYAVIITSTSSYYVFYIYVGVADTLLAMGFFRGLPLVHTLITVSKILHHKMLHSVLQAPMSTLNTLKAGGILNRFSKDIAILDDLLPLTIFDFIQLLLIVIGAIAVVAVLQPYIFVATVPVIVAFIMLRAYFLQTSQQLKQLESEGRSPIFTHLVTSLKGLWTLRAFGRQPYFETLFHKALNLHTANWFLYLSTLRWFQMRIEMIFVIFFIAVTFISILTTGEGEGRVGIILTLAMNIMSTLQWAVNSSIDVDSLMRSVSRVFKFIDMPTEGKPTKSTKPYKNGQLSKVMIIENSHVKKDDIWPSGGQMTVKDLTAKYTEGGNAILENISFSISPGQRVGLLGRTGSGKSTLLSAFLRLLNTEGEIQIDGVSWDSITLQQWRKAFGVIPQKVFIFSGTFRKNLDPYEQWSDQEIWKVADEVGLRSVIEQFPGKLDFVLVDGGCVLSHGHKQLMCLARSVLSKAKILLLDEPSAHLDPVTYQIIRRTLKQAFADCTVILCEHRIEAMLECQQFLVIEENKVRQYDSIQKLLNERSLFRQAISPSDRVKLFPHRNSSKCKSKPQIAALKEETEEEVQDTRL

Plasma membrane CFTR intensity, active:
Cc1ccc(/C=N/Nc2nc(C(C)(C)C)cs2)o1 135%
C#C[C@]1(O)CC[C@H]2[C@@H]3CCc4cc(OC)ccc4[C@H]3CC[C@@]21C 133%

Plasma membrane CFTR intensity, inactive:
O=C(O)C(O)c1ccccc1 (stereo unspecified) 89%
Cc1cccc(-c2ncc(CN3CCN(CC(C)C)C(CCO)C3)cn2)c1 (stereo unspecified) 80%
COC(=O)c1ccc(NC(=O)c2ccccc2SC)cc1 81%
CC(=O)c1c(N)nc2n(c1=O)CCCCC2 80%
Cn1c(=O)[nH]c(=O)c2c1nc(Br)n2CCCO 81%
COc1cc(C(=O)Nc2ccc(N(C)C)cc2)c([N+](=O)[O-])cc1OC 100%
CC(C)(C)c1csc(N/N=C/c2cccnc2)n1 93%
C=CCC1(Cl)C(=O)C(Cl)=C(N2CCOCC2)C1(OC)OC (stereo unspecified) 77%
CC(C)=CCC/C(C)=C/CC/C(C)=N/O 84%
Cc1ccc(/C=N/NC(=O)C2(C)CC2(Br)Br)cc1 (stereo unspecified) 82%
CCOC(=O)c1ccc(NC(=S)NCCc2ccccc2F)cc1 81%
CCOC(=O)Cc1c(C)nc(N)[nH]c1=O 82%
CCN1C(=O)C(CC(=O)Nc2ccc(F)cc2)N(Cc2ccc3c(c2)OCO3)C1=S (stereo unspecified) 81%
CCn1c(C)cc2c(c1=O)C(c1ccccc1)C(C(=O)OC)=C(N)O2 (stereo unspecified) 90%
CCC(C(=O)Nc1ccc2c(c1)OCCO2)c1ccccc1 (stereo unspecified) 78%
O=c1[nH]c(Cc2ccccc2)nc2c1oc1ccccc12 78%
CCOc1ccc(C(=O)NC(C)C2COc3ccccc3O2)cc1 (stereo unspecified) 82%
CC(C)CN1CCN(Cc2cccn2-c2ccccn2)CC1CCO (stereo unspecified) 88%
Cc1csc(N)n1 86%
CS(=O)(=O)Oc1ccc2c(c1)O/C(=C\C=C\c1ccccc1)C2=O 92%
Fc1ccccc1CNCCC(Cc1ccccc1)c1ccc2c(c1)OCO2 (stereo unspecified) 171%
CC(NC(=O)c1cccnc1)C(=O)O (stereo unspecified) 75%
COc1ccc(OC(C)C(=O)Nc2ccc([N+](=O)[O-])cc2)cc1 (stereo unspecified) 76%
CC(NC(=O)c1ccc(OC2CCN(Cc3ccccn3)CC2)cc1)c1ccccc1 (stereo unspecified) 73%
Cc1ncc(CN2CCC(CO)(CCc3ccccc3)CC2)s1 75%
Cc1ccc(-c2nn(-c3cccc(F)c3)cc2CN2CCN(c3ccccn3)CC2)o1 69%
CC12CCC(C(=O)NNc3ccccc3)(C(=O)C1=O)C2(C)C (stereo unspecified) 92%
O=c1nc2n(c3c1oc1ccccc13)Cc1ccccc1-2 131%
C#C[C@]1(O)CC[C@H]2[C@@H]3CCc4cc(OC5CCCC5)ccc4[C@H]3CC[C@@]21C 41%
C#C[C@]1(O)CC[C@H]2[C@@H]3CCc4cc(O)ccc4[C@H]3CC[C@@]21C 113%
COc1ccc(C2c3c(n[nH]c3C)CC(C)(O)C2C(C)=O)cc1OC (stereo unspecified) 87%
Cc1ccc2c(c1)C(C)(C)[C@]1(C)NC(=O)CCN21 94%
CC(C)C(CCN1C(=O)CCC1=O)C1CCOC(C)(C)C1 (stereo unspecified) 87%
CC(C)OC(=O)CC1C(=O)NCCN1C(=S)NC(=O)c1ccccc1Cl (stereo unspecified) 79%
COc1ccc(C2C(C(=O)c3ccco3)=C(O)C(=O)N2CC2CCCO2)cc1 (stereo unspecified) 79%
COc1ccc2cc(C3(C)NC(=O)NC3=O)ccc2c1 (stereo unspecified) 89%
COc1ccc2[nH]c3c(c2c1)CCNC3C1CC=C(C)CC1 (stereo unspecified) 99%
COC(=O)C1[C@H]2C(=O)N(Cc3cccs3)C[C@]23C=C[C@H]1O3 (stereo partly specified) 92%
S=C(c1ccc2c(c1)OCO2)N1CCCCC1 83%
Fc1ccc(NC(=S)Nc2ccccc2Cl)cc1 92%
CCNC(=O)c1sc2cc(C)ccc2c1Cl 92%
NS(=O)(=O)c1cc2c(cc1Cl)NC(CSCc1ccccc1)=NS2(=O)=O 84%
C[C@@H]1C[C@H](Nc2ccccc2)c2ccccc2N1C(=O)c1cccnc1 97%
CC(=O)c1c[nH]c2ccc(C)cc2c1=O 83%
COc1ccc(OC)c(NC2=C(Cl)C(=O)N(Cc3ccccc3)C2=O)c1 88%
Cc1ccc2occ(C(=O)c3ccco3)c(=O)c2c1 86%
O=C(O)[C@H](Cc1ccccc1)NC(=O)N1CCC(Cc2ccccc2)CC1 89%
CC(C)CC(=O)N(Cc1ccc(F)cc1)C1CCS(=O)(=O)C1 (stereo unspecified) 96%
CCOc1ccccc1OCCOc1ccc(F)cc1 86%
C=CCNc1nc2c(c(=O)n(C)c(=O)n2C)n1CC(=C)C 82%
CCOC(=O)C1=C(N)Oc2c(c(=O)[nH]c3ccccc23)C1c1ccccc1 (stereo unspecified) 93%
CCNC(=O)C(Cc1ccccc1)NC(=O)OCc1ccccc1 (stereo unspecified) 81%
COC(=O)c1ccccc1NC(=O)c1ccc(COc2ccc3c(c2)CCC3)cc1 84%
CCOC(=O)C1C(=O)OC2(CCOC(C)(C)C2)C1C(=O)OCC (stereo unspecified) 90%
COc1ccc(NC(=O)N2CCCCC2c2cccnc2)cc1 (stereo unspecified) 84%
CCOC(=O)C1C2C=CC3(CN(c4ccc(Cl)c(F)c4)C(=O)C13)O2 (stereo unspecified) 84%

Total CFTR intensity, 90%:
CC(C)C(CCN1C(=O)CCC1=O)C1CCOC(C)(C)C1 (stereo unspecified)
Cc1ccc2occ(C(=O)c3ccco3)c(=O)c2c1

Total CFTR intensity, 96%:
CCOC(=O)C1=C(N)Oc2c(c(=O)[nH]c3ccccc23)C1c1ccccc1 (stereo unspecified)

Total CFTR intensity, 228%:
Fc1ccccc1CNCCC(Cc1ccccc1)c1ccc2c(c1)OCO2 (stereo unspecified)

Total CFTR intensity, 117%:
COc1ccc2[nH]c3c(c2c1)CCNC3C1CC=C(C)CC1 (stereo unspecified)

Total CFTR intensity, 86%:
COc1ccc(C2c3c(n[nH]c3C)CC(C)(O)C2C(C)=O)cc1OC (stereo unspecified)
CCOc1ccccc1OCCOc1ccc(F)cc1

Total CFTR intensity, 75%:
Cc1ncc(CN2CCC(CO)(CCc3ccccc3)CC2)s1

Total CFTR intensity, 87%:
CC(C)=CCC/C(C)=C/CC/C(C)=N/O
Cc1csc(N)n1
CCOC(=O)C1C(=O)OC2(CCOC(C)(C)C2)C1C(=O)OCC (stereo unspecified)

Total CFTR intensity, 81%:
O=C(O)C(O)c1ccccc1 (stereo unspecified)
Cc1cccc(-c2ncc(CN3CCN(CC(C)C)C(CCO)C3)cn2)c1 (stereo unspecified)
CCOC(=O)Cc1c(C)nc(N)[nH]c1=O
CCN1C(=O)C(CC(=O)Nc2ccc(F)cc2)N(Cc2ccc3c(c2)OCO3)C1=S (stereo unspecified)

Total CFTR intensity, 88%:
CC(C)CN1CCN(Cc2cccn2-c2ccccn2)CC1CCO (stereo unspecified)
CC12CCC(C(=O)NNc3ccccc3)(C(=O)C1=O)C2(C)C (stereo unspecified)
COc1ccc2cc(C3(C)NC(=O)NC3=O)ccc2c1 (stereo unspecified)

Total CFTR intensity, 66%:
CC(NC(=O)c1ccc(OC2CCN(Cc3ccccn3)CC2)cc1)c1ccccc1 (stereo unspecified)

Total CFTR intensity, 95%:
COC(=O)C1[C@H]2C(=O)N(Cc3cccs3)C[C@]23C=C[C@H]1O3 (stereo partly specified)
CCNC(=O)c1sc2cc(C)ccc2c1Cl

Total CFTR intensity, 98%:
CC(C)CC(=O)N(Cc1ccc(F)cc1)C1CCS(=O)(=O)C1 (stereo unspecified)

Total CFTR intensity, 80%:
Cc1ccc(/C=N/NC(=O)C2(C)CC2(Br)Br)cc1 (stereo unspecified)
CCOc1ccc(C(=O)NC(C)C2COc3ccccc3O2)cc1 (stereo unspecified)
CC(C)OC(=O)CC1C(=O)NCCN1C(=S)NC(=O)c1ccccc1Cl (stereo unspecified)
C=CCNc1nc2c(c(=O)n(C)c(=O)n2C)n1CC(=C)C
CCNC(=O)C(Cc1ccccc1)NC(=O)OCc1ccccc1 (stereo unspecified)

Total CFTR intensity, 153%:
Cc1ccc(/C=N/Nc2nc(C(C)(C)C)cs2)o1

Total CFTR intensity, 94%:
CCn1c(C)cc2c(c1=O)C(c1ccccc1)C(C(=O)OC)=C(N)O2 (stereo unspecified)

Total CFTR intensity, 69%:
Cc1ccc(-c2nn(-c3cccc(F)c3)cc2CN2CCN(c3ccccn3)CC2)o1

Total CFTR intensity, 92%:
CC(C)(C)c1csc(N/N=C/c2cccnc2)n1

Total CFTR intensity, 72%:
COc1ccc(OC(C)C(=O)Nc2ccc([N+](=O)[O-])cc2)cc1 (stereo unspecified)

Total CFTR intensity, 78%:
CC(=O)c1c(N)nc2n(c1=O)CCCCC2
CCOC(=O)c1ccc(NC(=S)NCCc2ccccc2F)cc1

Total CFTR intensity, 83%:
COc1ccc(C2C(C(=O)c3ccco3)=C(O)C(=O)N2CC2CCCO2)cc1 (stereo unspecified)
O=C(O)[C@H](Cc1ccccc1)NC(=O)N1CCC(Cc2ccccc2)CC1
COC(=O)c1ccccc1NC(=O)c1ccc(COc2ccc3c(c2)CCC3)cc1
CCOC(=O)C1C2C=CC3(CN(c4ccc(Cl)c(F)c4)C(=O)C13)O2 (stereo unspecified)

Total CFTR intensity, 106%:
COc1cc(C(=O)Nc2ccc(N(C)C)cc2)c([N+](=O)[O-])cc1OC
C#C[C@]1(O)CC[C@H]2[C@@H]3CCc4cc(O)ccc4[C@H]3CC[C@@]21C

Total CFTR intensity, 30%:
C#C[C@]1(O)CC[C@H]2[C@@H]3CCc4cc(OC5CCCC5)ccc4[C@H]3CC[C@@]21C

Total CFTR intensity, 93%:
Fc1ccc(NC(=S)Nc2ccccc2Cl)cc1

Total CFTR intensity, 79%:
COC(=O)c1ccc(NC(=O)c2ccccc2SC)cc1
O=c1[nH]c(Cc2ccccc2)nc2c1oc1ccccc12

Total CFTR intensity, 85%:
S=C(c1ccc2c(c1)OCO2)N1CCCCC1
NS(=O)(=O)c1cc2c(cc1Cl)NC(CSCc1ccccc1)=NS2(=O)=O

Total CFTR intensity, 77%:
C=CCC1(Cl)C(=O)C(Cl)=C(N2CCOCC2)C1(OC)OC (stereo unspecified)

Total CFTR intensity, 97%:
CS(=O)(=O)Oc1ccc2c(c1)O/C(=C\C=C\c1ccccc1)C2=O
Cc1ccc2c(c1)C(C)(C)[C@]1(C)NC(=O)CCN21

Total CFTR intensity, 76%:
CCC(C(=O)Nc1ccc2c(c1)OCCO2)c1ccccc1 (stereo unspecified)

Total CFTR intensity, 73%:
CC(NC(=O)c1cccnc1)C(=O)O (stereo unspecified)

Total CFTR intensity, 103%:
C[C@@H]1C[C@H](Nc2ccccc2)c2ccccc2N1C(=O)c1cccnc1

Total CFTR intensity, 141%:
C#C[C@]1(O)CC[C@H]2[C@@H]3CCc4cc(OC)ccc4[C@H]3CC[C@@]21C

Total CFTR intensity, 84%:
Cn1c(=O)[nH]c(=O)c2c1nc(Br)n2CCCO
CC(=O)c1c[nH]c2ccc(C)cc2c1=O
COc1ccc(NC(=O)N2CCCCC2c2cccnc2)cc1 (stereo unspecified)

Total CFTR intensity, 133%:
O=c1nc2n(c3c1oc1ccccc13)Cc1ccccc1-2

Total CFTR intensity, 100%:
COc1ccc(OC)c(NC2=C(Cl)C(=O)N(Cc3ccccc3)C2=O)c1
